# SW480 rerep: induces DNA re-replication in SW480 colon adenocarcinoma cells. SW480 DNA re-replication, Hoechst DNA content imaging, 48 h. Potency, µM (highest dose often 46.1 µM), for inactives: at the top dose re-replication activation, most hits filed as activators. 1.8% of 340,000 active. AID 624297; further: % of control where 0% means no effect; nearly all actives have a fitted effect of over 55% in size
#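 Image-based read-out: total Hoechst fluorescence of nuclei (405 nm excitation, 500-530 nm emission), with hits raising the fraction of high-intensity nuclei. SW480 colon cells incubated 48 hr with compounds at 37 C.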
# KB-3-1 cytotox: KB-3-1 parental cell cytotoxicity | Potency, µM (titrated, usually from 46.1 µM), actives largely listed as cytotoxic | 1.4% of 400,000 active | AID 1347075 | KB-3-1 viability, CellTiter-Glo ATP luminescence, 72 h; further: on the % scale 0 is the no-effect control and ±100 the full control effect; nearly all actives have a fitted effect of over 60% in size
#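 Viability of parental KB-3-1 cells, measured by CellTiter-Glo luminescence, followed a 72 h incubation at 37 °C with pinned compounds in phenol-red-free DMEM containing 10% FBS.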
# MCF10A rereplic: induces DNA re-replication in MCF 10a normal breast cells; MCF 10A DNA re-replication, Hoechst nuclear intensity, 48 h; Potency, µM (top dose mostly 46.1 µM), inactives show at the top dose activity, positive = re-replication, actives largely listed as activators; 2.9% of 350,000 active; AID 624296; further: % of control where 0% means no effect; nearly all actives have a fitted effect of over 50% in size
# KB-V1 MDR tox: kills drug-selected multidrug resistant KB-V1 cells | KB-V1 MDR cells viability, CellTiter-Glo, 72 h | Potency, µM (series often up to 46.1 µM), usual class: cytotoxic | 3.4% of 400,000 active | AID 1347076; further: on the % scale 0 is the no-effect control and ±100 the full control effect; nearly all actives have a fitted effect of over 60% in size
#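 Cytotoxicity toward P-gp-expressing KB-V1 cells was determined as loss of CellTiter-Glo luminescence after 72 h at 37 degrees C. Compounds were tested in quantitative HTS format across a concentration range, with curves fitted to normalized data.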
# PINK1 expr mod: modulators of PINK1 expression | 0.2% of 410,000 active | PINK1 immunofluorescence, high-content cytometry, 24 h | Potency, µM (highest dose often 76.6 µM), without a hit: at the top dose activation (PINK1 increase), hits mostly activators; active means well fitted activation curve with a large enough effect; inconclusive means small, poorly fitted or top-dose-only effect; cell line not stated here; further: % of control where 0% means no effect; nearly all actives have a fitted effect of over 65% in size
#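 Stable cell line, 250 cells/well, 12 h attachment; compounds pinned at 5 concentrations, 24 h; CCCP control. Fixed with nuclear dye, primary antibodies 12 h at 10 degrees C, secondary plus cell stain; laser-scanning cytometer read.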
# * marks the source's active call; other numbers are inactive results; i = inactive; u = inconclusive; x = no result shown; [ ] = another dose, or the depositor's remark. In the library only some 6.7% were active in any assay of this set; here they are far more common. Unless noted, the call rests on the fitted dose curve; in most records, active means well fitted curve in the direction sought with a large enough effect; inconclusive means small, poorly fitted or top-dose-only effect, or another doubt; inactive means no such curve, though single readings can be large; an effect the other way counts as inactive or inconclusive. Potency means the concentration at half of the fitted maximal effect.
SMILES,SW480 rerep,KB-3-1 cytotox,MCF10A rereplic,KB-V1 MDR tox,PINK1 expr mod
Cc1ccc(C)c(Oc2cc(NC(=O)CCCn3nc(C)c([N+](=O)[O-])c3C)cc([N+](=O)[O-])c2)c1,u,u,u,10µM*,45µM*
Cc1ccc(NS(=O)(=O)c2ccc(NC(=O)c3cccs3)cc2)c(C)c1,18%,i,u,i,5%
O=C(NCCC1=CCCCC1)C(=O)NCC(c1ccco1)N1CCN(c2ccc(F)cc2)CC1 (configuration not stated),-100%,i,9%,2.6µM*,u
Cc1ccc(C(C(=O)NC2CCCCC2)N(C(=O)Cc2c[nH]c3ccccc23)c2ccccc2)o1 (configuration not stated),14%,18µM*,u,4.1µM*,25%[38.3 µM]
COc1ccccc1C(=O)Nc1ccc(N2CCCCC2)cc1,-3%,i,6%,21µM*,3%
O=C(C1CCN(Cc2ccc(F)cc2)CC1)N(CCc1ccccc1)Cc1ccccc1,-75%,16µM*,u,i,19%
O=C(c1cccs1)N1CCN(C(=O)c2cccs2)C1=S,16µM*,15µM*,5.8µM*,2.9µM*,-2%
CCOc1ccc(NC(=O)N(CCC(C)C)C2CCN(C(C)=O)CC2)cc1,-2%,i,-11%,18µM*,-2%[38.3 µM]
O=C(C1=C[C@H](c2ccccc2)C[C@H](OCc2ccc(CO)cc2)O1)N1CCN(Cc2ccccc2)CC1,-17%[9.22 µM],i,u,i,2%
CC[C@@H]1C(c2cccc(C)c2)=NN(c2ccccc2)[C@H]1C(=O)N1CCOC1=O,-6%[9.22 µM],i,u,i,3%
O=C(O)COc1ccccc1/C=N/Nc1ccc(S(=O)(=O)Nc2ccc(Cl)cc2)cc1[N+](=O)[O-],9%,i,0%,i,2%
O=[N+]([O-])c1cc(S(=O)(=O)NCCN2CCOCC2)ccc1Sc1nnnn1-c1ccccc1,15µM*,13µM*,u,i,-1%
O=C(CN1C(=O)COc2ccccc21)Nc1ccccc1F,4%,u,14%,i,2%
Nc1cccc2c1C(=O)N(C(=O)/C=C/c1cccc(Br)c1)C2=O,u,i,21µM*,u,0%
Cc1ccc(Oc2ccc(C(=O)NCc3ccncc3)cc2)cc1,2%,i,2%,21µM*,-1%
COc1ccc(C(=O)NCCNc2nc3c(C)cccc3cc2C#N)cc1OC,2.6µM*,u,0.58µM*,i,0%
C/C(=N\Nc1nc2ccccc2s1)c1ccc(Br)s1,-6%,i,u,u,0%
COc1ccc(NC(=O)CCc2ccccc2)cc1S(=O)(=O)N1CCOCC1,-9%,i,6%,i,3%
COc1cc2c(cc1OC)C(COc1ccc(F)cc1)N(C(=O)C(C)C)CC2 (configuration not stated),x,i,x,u,-3%
Cc1ccccc1NC(=O)c1ccc([N+](=O)[O-])o1,u,i,15µM*,i,1%
c1ccc(-c2cn3nc(-c4ccccc4)sc3n2)cc1,-2%,i,4%,i,-1%
CC(CNC(=O)c1cc2cc(S(=O)(=O)N3CCCCC3)ccc2n1C)c1ccccc1 (configuration not stated),x,x,x,x,0%
CC(=O)N1Cc2cc(C(=O)NCC(F)(F)F)nc(-c3cccc(-c4cc5ccccc5o4)c3)c2[C@@H]1CCO,x,u,x,23µM*,4%
NNC(=O)c1[nH]c2ccccc2c1-c1ccccc1,9.2µM*,u,u,i,6%
CN1CCCC1CCNc1ccc2c(=O)c3ccccc3oc2c1 (configuration not stated),u,i,18µM*,i,4%
[O-][n+]1c2ccccc2cc2ccccc21,18µM*,i,18µM*,i,0%
Cc1cn2c(=O)cc(COC(=O)c3ccc(NC(=O)C(C)Oc4ccccc4)cc3)nc2s1 (configuration not stated),x,x,x,x,1%
O=C(COc1ccccc1C(=O)NCC1CCCO1)Nc1ccc(Cl)cc1Cl (configuration not stated),3%,i,3%,u,1%
COc1cc(/C=C(\C#N)c2nc3ccccc3[nH]2)ccc1OCc1cccc(C(F)(F)F)c1,x,u,x,u,13%
COc1ccccc1CNC(=O)CCc1ccccc1,12%,i,-7%,i,-1%
